# Source: PubChem BioAssay (Tox21)
# Results filed as inconclusive are left out. Entries that show only a call come without a potency. A number with no mark means an inactive call. The source made the active and inactive calls. Calls follow the shape of the full dose curve.
# Test: p53 small molecule agonists, cell-based qHTS assay with rat liver microsomes (AID 1963578)
# Conditions: HCT-116 p53RE-bla, beta-lactamase ratio, 16 h; series mostly up to 66 µM
# Text: U.S. Tox21 Program National Center for Advancing Translational Sciences [NCATS] Division of Preclinical Innovation [DPI] U.S. Environmental Protection Agency [EPA] National Institutes of Environmental Health Sciences [NIEHS] National Toxicology Program [NTP] U.S. Food and Drug Administration [FDA] Tox21 Assay Overview: p53, a tumor suppressor protein, is activated following cellular insult, including DNA damage and other cellular stresses. The activation of p53 regulates cell fate by inducing DNA repair, cell cycle arrest, apoptosis, or cellular senescence. The activation of p53, therefore, is a good indicator of DNA damage and other cellular stresses. […] The activation of the reporter gene under culture conditions can be detected by fluorescence intensity. This cell line was used to screen the Tox21 10K compound library in the condition of presence of rat liver microsomes and to identify agonists that activate the p53 signaling pathway after in vitro metabolic activation (Ooka et al., Archive of Toxicology 96:1975-1987, 2022).
# Tox21 Assay Protocol Summary: The p53RE-bla cells were dispensed at 4,000cells/3ul/well in 1536-well black-clear bottom plates. After the assay plates were incubated at 37 C, 5% CO2 incubator for 5 hours, 23 nL of compounds dissolved in DMSO, positive controls or DMSO only was transferred to the assay plate. Following compound addition, 3 uL of rat liver microsomes (Molecular Toxicology, Boone, NC) at final concentration of 0.5 mg/mL and 1uL of Beta-Nicotinamide adenine dinucleotide 2-phosphate (NADPH) at final concentration of 0.5 mg/mL were transferred to the assay plate. The plates were incubated at 37 C for 16 hours. 1 uL of LiveBLAzer detection mixture was added to each well and the plates were incubated at room temperature in the dark for 2 h.
SMILES,Potency,activation
OC1(c2ccc(Cl)cc2)CCNCC1,inactive,–
OCC1CC2CC1C1CCC(CO)C21 (stereo not given),inactive,–
CCC(COC(=O)CCS)(COC(=O)CCS)COC(=O)CCS,inactive,–
COc1ccc(-c2coc3cc(O)cc(O)c3c2=O)cc1,inactive,–
C1CCCC1,inactive,–
CC(C)C(=O)OC(=O)C(C)C,inactive,–
C/C=C/C(=O)C1=C(C)C=CCC1(C)C,inactive,–
O=C(O)CSCC(=O)NC1CCSC1=O (stereo not given),inactive,–
OCC1(CO)COCOC1,inactive,–
CC/C=C\CCOC(=O)CC,inactive,–
CC(C=O)Cc1ccc(C(C)(C)C)cc1 (stereo not given),inactive,–
N[C@H](C(=O)O)c1ccc(O)cc1,–,0.317% [at 13.6 µM]
CCCCCCCCCC(C)=O,inactive,–
CC1=CC(C)C(C=O)CC1 (stereo not given),inactive,–
CCOC(=O)CN,inactive,–
C[C@@H](O)[C@H]1C(=O)N2C(C(=O)O)=C([C@H]3CCCO3)S[C@H]12,inactive,–
CCC(OCCCOC)OC(C)=O (stereo not given),inactive,–
CNC(=O)[C@H]1O[C@@H](n2cnc3c(NCc4cc(Cl)ccc4OCc4cc(C)no4)ncnc32)[C@H](O)[C@@H]1N,inactive,–
COC(=O)c1ccc(C)cc1C1=NC(C)(C(C)C)C(=O)N1 (stereo not given),inactive,–
CN(C)CCCNCCCN(C)C,inactive,–

SMILES,Potency,activation
COc1cccc(OC)c1,inactive,–
O=Cc1ccc(Cl)c(Cl)c1,inactive,–
Cc1cccc(S(=O)(=O)O)c1C,inactive,–
ON=C1CCCCC1,inactive,–
CN1[C@@H]2CC[C@H]1CC(NC(=O)n1c(=O)[nH]c3ccccc31)C2 (stereo not given in full),inactive,–
Cc1ccc(CO)cc1,inactive,–
O=c1[nH][nH]c(=O)c2cc([N+](=O)[O-])ccc12,inactive,–
CCC(C)S (stereo not given),–,1.35% [at 2.33 µM]
CCOc1ccc(Cc2nccc3cc(OCC)c(OCC)cc23)cc1OCC,inactive,–
Cc1ccc2c(c1)OCC(=O)CO2,inactive,–
CC(=O)C1(C)CC2=C(CCCC2(C)C)CC1C (stereo not given),inactive,–
NCCOCCN,inactive,–
O=C(O)c1ccc(OCCN2CCCCC2)cc1,inactive,–
CCCCCCCCCCCC[N+](C)(C)CCCS(=O)(=O)[O-],inactive,–
O=C(O)c1cc(=O)c2c(OCC(O)COc3cccc4oc(C(=O)O)cc(=O)c34)cccc2o1,inactive,–
CCOC(=O)[C@H](CCc1ccccc1)N[C@@H](C)C(=O)N1C(=O)N(C)C[C@H]1C(=O)O,inactive,–
CN(C)c1cc(NC(=O)CNC(C)(C)C)c(O)c2c1C[C@H]1C[C@H]3[C@H](N(C)C)C(=O)C(C(N)=O)=C(O)[C@@]3(O)C(=O)C1=C2O,inactive,–
CC[C@]1(O)C[C@@H]2CN(CCc3c([nH]c4ccccc34)[C@@](C(=O)OC)(c3cc4c(cc3OC)N(C)[C@H]3[C@@](O)(C(=O)OC)[C@H](OC(C)=O)[C@]5(CC)C=CCN6CC[C@]43[C@@H]65)C2)C1,inactive,–
CC(=O)OC/C=C/c1ccccc1,inactive,–
CNC(=O)Nc1ccc(Cl)c(Cl)c1,inactive,–
